Measurements reported in PubChem BioAssay (EPA / NIEHS).
Results filed as inconclusive are left out. Some structures have more than one record in an assay (separate samples or runs), and their calls can disagree. The source made the active and inactive calls. Rule for the calls, unless noted: active = hit-call score of the fitted dose curve at least 0.9, where 1 is the maximum; inconclusive = response in the unintended direction; inactive = score below 0.9.

How the values were obtained:
[1] = target: CCAAT/enhancer-binding protein beta (Homo sapiens) (UniProt P17676); assay: ATG_C_EBP_CIS: Attagene CIS-FACTORIAL HepG2 Assay for human CCAAT/Enhancer Binding Protein (C/EBP) beta (AID 2282927; active = hit-call score of the fitted dose curve at least 0.9, where 1 is the maximum; inactive = score below 0.9); conditions: HepG2 Attagene cis-factorial transcription factor reporter; actives raise or lower the signal
Summary of the method: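 Chemical-treated HepG2 cells (24 h) bearing cis-regulated reporter constructs were processed for total RNA, then reverse transcription, PCR amplification, fluorescent primer extension and fragment analysis; gain- and loss-of-signal were fitted against DMSO.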

[2] = ATG_AP_2_CIS: Attagene CIS-FACTORIAL HepG2 Assay for human Activator Protein 2 (AP-2) (AID 2282932; active = hit-call score of the fitted dose curve at least 0.9, where 1 is the maximum; inactive = score below 0.9); conditions: HepG2 AP-2 cis-reporter, Attagene transcription factor profiling; actives raise or lower the signal
Summary of the method: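 Cells (HepG2) transfected with promoter-driven reporter constructs, treated 24 h. Total RNA reverse-transcribed, reporter cDNA PCR-amplified, FAM-labelled by primer extension, digested, resolved by capillary electrophoresis. Activity fitted both directions versus DMSO.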

[3] = ATG_BRE_CIS: Attagene CIS-FACTORIAL HepG2 Assay for human Bone Morphogenetic Protein (BMP) Response Element (BRE) (AID 2282933; active = hit-call score of the fitted dose curve at least 0.9, where 1 is the maximum; inactive = score below 0.9); conditions: HepG2 BMP response element reporter, Attagene transcription factor profiling; actives raise or lower the signal
Summary of the method: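 Fluorescence-labelled reporter cDNA fragments, separated by capillary electrophoresis, gave the signal for this component of a 52-readout multiplex. HepG2 cells were transfected, exposed to chemicals for 24 h, and compared with DMSO using bidirectional fitting.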

[4] = ATG_E_Box_CIS: Attagene CIS-FACTORIAL HepG2 Assay for human Enhancer Box (E-box) (AID 2282936; active = hit-call score of the fitted dose curve at least 0.9, where 1 is the maximum; inactive = score below 0.9); conditions: HepG2 E-box cis-reporter transcription, actives raise or lower the signal
Summary of the method: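 Endogenous transcription factor activity was sensed in human HepG2 liver cells through transfected cis-promoter reporter units. After 24 h of dosing, total RNA was reverse-transcribed and reporter cDNA resolved by capillary electrophoresis.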

[5] = TOX21_p53_BLA_p2_viability: Viability Assessment in the Tox21 HCT-116 p53 Agonism Beta-lactamase Assay, Phase 2 (AID 2283591);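 note: compound exposure lasted 16 h at 37 °C; actives lower the ATP signal meaning cytotoxicity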
Summary of the method: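 HCT-116 p53-bla cells (4000/well) rested 5 h at 37C, then received compounds in DMSO (217-fold dilution) for 16 h at 37C, 5% CO2. After the CCF4 read, CellTiter-Glo was added; ATP luminescence was read after 30 min at room temperature.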

[6] = TOX21_p53_BLA_p3_viability: Viability Assessment in the Tox21 HCT-116 p53 Agonism Beta-lactamase Assay, Phase 3 (AID 2283593);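 note: cells exposed to compound for 16 h before reading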
Summary of the method: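 HCT-116 cells (4000/well) rested 5 h at 37C, then got DMSO compounds by pin tool (217-fold dilution) for 16 h at 37C, 5% CO2. After the bla read, CellTiter-Glo was added and luminescence read at 30 min, room temperature.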

[7] = target: Cellular tumor antigen p53 (Homo sapiens) (UniProt P04637); assay: TOX21_p53_BLA_p3_ratio: Tox21 HCT-116 p53 Agonism Beta-lactamase Assay, Ratio, Phase 3 (AID 2283596)
Summary of the method: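 Cells were seeded at 4000/well, rested 5 h at 37C, then dosed with DMSO compound solutions (217-fold dilution) for 16 h. CCF4-AM substrate was loaded for 2 h at room temperature, and the 460/530 nm emission ratio was fitted for gain of signal versus DMSO.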

[8] = target: Cellular tumor antigen p53 (Homo sapiens) (UniProt P04637); assay: TOX21_p53_BLA_p5_ratio: Tox21 HCT-116 p53 Agonism Beta-lactamase Assay, Ratio, Phase 5 (AID 2283599)
Summary of the method: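 HCT-116 cells carrying a p53-inducible beta-lactamase reporter were seeded at 4000 cells/well and dosed after 5 h with compound in DMSO (217-fold dilution). After 16 h at 37C, CCF4-AM substrate was added for 2 h, and the 460/530 nm emission ratio was scored as gain-of-signal versus DMSO.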

[9] = TOX21_p53_BLA_p5_viability: Viability Assessment in the Tox21 HCT-116 p53 Agonism Beta-lactamase Assay, Phase 5 (AID 2283600)
Summary of the method: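 Here cell health was gauged by ATP levels in wells holding 4000 cells, each treated 16 h with DMSO-delivered compounds at 217-fold dilution; reduced luminescence marked toxicity.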

[10] = target: Cellular tumor antigen p53 (Homo sapiens) (UniProt P04637); assay: TOX21_p53_BLA_p4_ratio: Tox21 HCT-116 p53 Agonism Beta-lactamase Assay, Ratio, Phase 4 (AID 2283601)
Summary of the method: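 HCT116 cells carrying an inducible beta-lactamase reporter were plated at 4000 cells/well, rested 5 h, then exposed to compounds in DMSO (217-fold dilution) for 16 h at 37C. CCF4-AM substrate was loaded 2 h at room temperature; 460/530 nm emission ratio scored gain-of-signal versus DMSO.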

[11] = target: bovine Estrogen Receptor (ER), ESR1 (gene 407238) (UniProt P49884); assay: NVS_NR_bER: NovaScreen (NVS) Nuclear Receptor Binding Assay for bovine Estrogen Receptor (ER) (AID 2283345);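 note: actives lower the bound radioligand count which means they displace the ER ligand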
Summary of the method: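 Scintillation counting of displaced radioligand gave the readout; bovine uterine membrane extract supplied the receptor. Measured 18 h post-dose, normalized to DMSO baseline. Single 25 uM duplicate screen preceded concentration-response follow-up.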

[12] = target: Estrogen receptor (Homo sapiens) (UniProt P03372); assay: NVS_NR_hER: NovaScreen (NVS) Nuclear Receptor Binding Assay for human Estrogen Receptor (ER) (AID 2283348)
Summary of the method: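 Radiodetection of ligand displacement in a lysate-based, cell-free format using MCF7 extracts, read at 18 hours. Duplicate 25 uM primary testing, then concentration series for actives.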

[13] = target: Cellular tumor antigen p53 (Homo sapiens) (UniProt P04637); assay: TOX21_p53_BLA_p2_ratio: Tox21 HCT-116 p53 Agonism Beta-lactamase Assay, Ratio, Phase 2 (AID 2283592)
Summary of the method: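 DMSO-normalized, positive-direction endpoint derived from the 460 nm/530 nm FRET ratio in HCT116 p53 beta-lactamase reporter cells exposed 16 h at 37C and loaded with CCF4-AM for 2 h.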

[14] = CCTE_Harrill_HTTr_Viability_MCF7: CCTE's 6-hour Cell Viability Assessment for the High-Throughput Transcriptomics (HTTr) Platform, in MCF-7 cells cultured in DMEM + 10% fetal bovine serum, Harrill Lab (AID 2284010; active = hit-call score of the fitted dose curve at least 0.9, where 1 is the maximum; inactive = score below 0.9)
Summary of the method: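 Read-out is propidium iodide gain of signal by high-content imaging, reflecting membrane integrity loss. Measurements are taken 6 h after dosing, eight concentrations per chemical, with DMSO serving as baseline for bidirectional curve fitting.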

[15] = CCTE_Harrill_HTTr_Apoptosis_MCF7: CCTE's 6-hour Apoptosis Assessment for the High-Throughput Transcriptomics (HTTr) Platform, in MCF-7 cells cultured in DMEM + 10% fetal bovine serum, Harrill Lab (AID 2284011; active = hit-call score of the fitted dose curve at least 0.9, where 1 is the maximum; inactive = score below 0.9)
Summary of the method: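 Apoptosis in MCF-7 cells grown in DMEM with 10% fetal bovine serum was scored after a six hour exposure by high content imaging of caspase-3/7 activation (CellEvent Caspase 3/7 Green), with DMSO serving as negative control and baseline.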

[16] = TOX21_p53_BLA_p4_viability: Viability Assessment in the Tox21 HCT-116 p53 Agonism Beta-lactamase Assay, Phase 4 (AID 2283597);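 note: hits lower the luminescence signal meaning cytotoxicity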
Summary of the method: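 In this multiplexed secondary endpoint, HCT116 cells (4000 per well, compound at 5 h, 16 h treatment) received CellTiter-Glo after the beta-lactamase read. Luminescence after 30 min RT reflects ATP, and falling signal marks cytotoxicity.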

[17] = read-out: Interleukin-8 (IL8), CXCL8 (gene 3576); assay: BSK_3C_IL8: BioMAP Diversity Plus: 3C Assay for Interleukin-8 (IL8) Biomarker Activity (AID 2283020; active = hit-call score of the fitted dose curve at least 0.9, where 1 is the maximum; inactive = score below 0.9); conditions: primary human endothelial cells (HUVEC); actives raise or lower the signal
Summary of the method: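 Endothelial primary cells of human umbilical vein origin are dosed with chemical; after 24 h the IL-8 biomarker is measured by ELISA, and concentration–response is fitted in both directions versus DMSO.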

[18] = read-out: Thrombomodulin, THBD (gene 7056); assay: BSK_3C_Thrombomodulin: BioMAP Diversity Plus: 3C Assay for Thrombomodulin Biomarker Activity (AID 2283029; active = hit-call score of the fitted dose curve at least 0.9, where 1 is the maximum; inactive = score below 0.9); conditions: primary human endothelial cells (HUVEC); actives raise or lower the signal
Summary of the method: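 Endothelial cells from umbilical vein are dosed with test chemical and incubated 24 h. Thrombomodulin is then quantified by ELISA, with DMSO serving as negative control and activity baseline.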

[19] = read-out: Vascular cell adhesion molecule 1 (VCAM1), VCAM1 (gene 7412); assay: BSK_CASM3C_VCAM1: BioMAP Diversity Plus: CASM3C Assay for Vascular cell adhesion molecule 1 (VCAM1) Biomarker Activity (AID 2283055; active = hit-call score of the fitted dose curve at least 0.9, where 1 is the maximum; inactive = score below 0.9;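 note: VCAM-1 protein level quantified by ELISA on the cells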); conditions: primary human coronary artery smooth muscle cells; actives raise or lower the signal
[20] = read-out: CD40, CD40 (gene 958); assay: BSK_SAg_CD40: BioMAP Diversity Plus: SAg Assay for CD40 Biomarker Activity (AID 2283088; active = hit-call score of the fitted dose curve at least 0.9, where 1 is the maximum; inactive = score below 0.9); conditions: primary human HUVEC with PBMC; actives raise or lower the signal
Summary of the method: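 Endpoint derived by fitting increases or decreases versus DMSO controls. CD40 is detected by fluorescence ELISA in a human vascular co-culture of endothelium and PBMC at 24 h.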

Measured: AC50

Sequence of bovine Estrogen Receptor (ER), ESR1 (gene 407238) (P49884 whole entry, looked up): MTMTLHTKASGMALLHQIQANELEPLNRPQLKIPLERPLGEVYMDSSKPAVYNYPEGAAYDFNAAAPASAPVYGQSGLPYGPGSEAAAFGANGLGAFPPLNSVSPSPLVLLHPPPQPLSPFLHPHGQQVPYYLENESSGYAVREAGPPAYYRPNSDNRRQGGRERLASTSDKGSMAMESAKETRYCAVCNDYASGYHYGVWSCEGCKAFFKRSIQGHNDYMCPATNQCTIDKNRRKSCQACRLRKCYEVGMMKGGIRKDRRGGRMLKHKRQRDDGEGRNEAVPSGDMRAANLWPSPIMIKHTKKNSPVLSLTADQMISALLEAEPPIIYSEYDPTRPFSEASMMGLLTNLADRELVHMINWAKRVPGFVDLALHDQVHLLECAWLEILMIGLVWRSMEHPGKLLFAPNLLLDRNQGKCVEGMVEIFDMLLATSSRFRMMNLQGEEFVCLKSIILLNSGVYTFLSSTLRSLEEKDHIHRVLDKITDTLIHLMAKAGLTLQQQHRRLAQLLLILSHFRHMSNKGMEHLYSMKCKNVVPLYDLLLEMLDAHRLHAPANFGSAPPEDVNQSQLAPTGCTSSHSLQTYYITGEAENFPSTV
Sequence of CCAAT/enhancer-binding protein beta (Homo sapiens) (P17676 whole entry, looked up, the tested form may be a part): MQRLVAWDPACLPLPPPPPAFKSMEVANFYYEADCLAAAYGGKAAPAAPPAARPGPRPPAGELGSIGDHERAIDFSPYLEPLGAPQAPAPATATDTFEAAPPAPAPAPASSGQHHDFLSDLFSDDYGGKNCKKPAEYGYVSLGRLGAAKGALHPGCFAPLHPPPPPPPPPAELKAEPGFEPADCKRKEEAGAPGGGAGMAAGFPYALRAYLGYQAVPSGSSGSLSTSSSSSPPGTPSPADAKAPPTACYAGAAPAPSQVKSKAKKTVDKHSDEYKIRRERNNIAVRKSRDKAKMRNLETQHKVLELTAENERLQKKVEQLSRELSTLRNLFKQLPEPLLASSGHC
Sequence of Cellular tumor antigen p53 (Homo sapiens) (P04637 whole entry, looked up): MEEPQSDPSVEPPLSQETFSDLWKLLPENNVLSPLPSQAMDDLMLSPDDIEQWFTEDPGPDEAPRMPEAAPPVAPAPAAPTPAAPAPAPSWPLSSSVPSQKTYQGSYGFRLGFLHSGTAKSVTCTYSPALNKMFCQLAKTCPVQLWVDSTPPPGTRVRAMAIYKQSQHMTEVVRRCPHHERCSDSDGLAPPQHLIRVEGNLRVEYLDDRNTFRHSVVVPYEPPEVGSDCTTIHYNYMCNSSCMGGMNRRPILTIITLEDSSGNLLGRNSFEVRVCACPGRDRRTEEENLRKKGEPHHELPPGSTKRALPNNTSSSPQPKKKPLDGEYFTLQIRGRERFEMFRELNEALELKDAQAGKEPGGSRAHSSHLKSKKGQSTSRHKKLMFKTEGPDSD
Sequence of Estrogen receptor (Homo sapiens) (P03372 whole entry, looked up): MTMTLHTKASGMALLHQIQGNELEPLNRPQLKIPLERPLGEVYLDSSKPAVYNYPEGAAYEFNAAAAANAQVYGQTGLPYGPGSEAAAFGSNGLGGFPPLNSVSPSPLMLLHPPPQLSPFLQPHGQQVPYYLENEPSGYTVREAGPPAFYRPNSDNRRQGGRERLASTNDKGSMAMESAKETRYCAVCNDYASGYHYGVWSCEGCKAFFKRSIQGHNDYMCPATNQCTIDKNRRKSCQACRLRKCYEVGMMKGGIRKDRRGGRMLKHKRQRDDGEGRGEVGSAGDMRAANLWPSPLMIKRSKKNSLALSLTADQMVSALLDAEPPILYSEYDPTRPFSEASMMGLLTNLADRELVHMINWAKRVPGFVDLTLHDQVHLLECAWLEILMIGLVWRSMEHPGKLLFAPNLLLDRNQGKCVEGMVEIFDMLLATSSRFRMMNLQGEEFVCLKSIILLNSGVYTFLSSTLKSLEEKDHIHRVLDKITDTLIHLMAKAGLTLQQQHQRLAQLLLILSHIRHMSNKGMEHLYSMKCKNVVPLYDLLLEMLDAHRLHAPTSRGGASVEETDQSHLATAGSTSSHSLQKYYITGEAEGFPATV

CCO[Si](OCC)(OCC)c1ccccc1
inactive: [1] | [2] | [3] | [4] | [5] | [6] | [7] | [8] | [9] | [10]

CC(=O)O[C@]1(C(C)=O)CC[C@H]2[C@@H]3C=C(C)C4=CC(=O)CC[C@]4(C)[C@H]3CC[C@@]21C
inactive: [11] | [12] | [5] | [13] | [6] | [7] | [8] | [9] | [10] | [14] | [15]

O=[N+]([O-])c1ccc(ON=Cc2cc(Br)c(O)c(Br)c2)c([N+](=O)[O-])c1
inactive: [11] | [12] | [5] | [16] | [9]
active: [13] 79 µM | [6] 34.4 µM | [7] 8.26 µM | [8] 13.8 µM | [10] 75.9 µM

CCCCCCCCCCCCSC#N
inactive: [11] | [12] | [13] | [6] | [7] | [16]

CC(C)(C)NC(=O)[C@@H]1CN(Cc2cccnc2)CCN1C[C@@H](O)C[C@@H](Cc1ccccc1)C(=O)N[C@H]1c2ccccc2C[C@H]1O
inactive: [1] | [2] | [3] | [4] | [13] | [6] | [7] | [16] | [8]
active: [5] 36.3 µM | [13] 40.8 µM | [6] 43 µM | [16] 33.2 µM | [8] 43.8 µM | [9] 37.5 µM | [10] 39.8 µM

O=C(O)Cc1c[nH]c2ccccc12
inactive: [1] | [2] | [3] | [4] | [5] | [13] | [6] | [7] | [16] | [8] | [9] | [10] | [14] | [15]

CC[N+](CC)(CC(=O)Nc1c(C)cccc1C)Cc1ccccc1 (tested in a mixture with another compound)
inactive: [1] | [2] | [3] | [4] | [17] | [18] | [19] | [20] | [14] | [15]

CC1(O)CSC(C)(O)CS1 (stereo not given)
inactive: [11] | [12] | [5] | [13] | [6] | [7] | [8] | [9] | [10]

C=C(C)C(=O)OCC1CCCO1 (stereo not given)
inactive: [1] | [2] | [3] | [4] | [5] | [6] | [8] | [9] | [10]
